Consider 40 sequences from the supplement of paper PMC6555819.

The experiment concerns VDR:RXRa (NR concentration 270 nM, RXRa partner concentration 90 nM). Description: PBM binding z-score (relative to random genomic background probes); higher = stronger binding; sequences stand for … in GC…GCGATTGACAGCGTAGAATGAAGG
The method, then:
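Protein-binding microarray (Agilent 4x180K custom design, double-stranded 60-nt probes: 5' GC cap, 34-nt variable region, 24-nt constant primer region; full probe sequence given). Purified or IVT nuclear receptor:RXRα heterodimers (3:1 NR:RXRα, mostly 270:90 nM) or homodimers were incubated for 1 h in PBS with 2% milk and no ligand, then detected with Alexa488 antibodies. Fluorescence from o1-orientation probes (~5 replicates averaged) was converted to z-scores against 500 random hg19 background probes. Variable regions are seed direct-repeat (DR0–DR5) sites, all their single-nucleotide variants and half-site ablations.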
Sequence ATATGTAGGTTACATCCGGTTCATTCAGGCTATG returned a PBM binding z-score of 4.76.
Under CCTACTGGGCCACCAAAGGTCATTGATTCAGTGA stands 4.13; under CAAACTAGGTCACCGGAAGGCCAAAGTCCGCATG, 3.23.
With TCATATTGGTAAAGGTGAAAGTCGAACGATATGA, the PBM binding z-score was determined as 0.612.
Under CGTCCAAGATCATAGGAGGTCAGTGAAGACAGAT stands 2.63; under GCTTACGGGTCAAACGTTATAGCATGAATAGAAT, 3.74; under GGAACGAGGGCAAGTGGATAGCAGAGTTTGATGG, 0.391.
As for CGTTAAAGTTCAACTAAGGTAACGTAAAGCACGC, the figure is 4.58.
As for GATACAGGGTCAGCTAGAGGCTAGAGTATGGAAA, the figure is 2.67; as for CAATCTAGGTCACCGGAAGGTCAAAGTCCGCATG, 6.01.
With CCTAGTTGGTCACGAGGTCACACACCGGATATGA, the PBM binding z-score was 4.77.
As for ATCGAAAGGTCGTGAGGTGCGTATACAGAAAGGC, the figure is 6.03.
As for TTACCGAGGTGAAGGTCGTTGATCCCTCTGTAGA, the figure is 1.5.
As for ATCTCTAGGTAAGACCCAGTTCAGTGAAGAACGC, the figure is 1.04.
Turning to ACAGACAAGTGAGTGAAGGTAACTCAGCTGGACG, the PBM binding z-score was -0.435.
In the case of TCTGCTAGGTCAGTTGGTCAGCTAGCGAGCTGCC, the PBM binding z-score was -0.184.
As for ACTTACGGGACAACGAGGTTATAGCACGCGTATA, the PBM binding z-score was found to be 2.29.
As for TCGAGTAGGTTCGGGGCATTCAGAATGGCGTCGA, the figure is 0.124; as for AGTCAATGTTCACTAGGTAACGTAAGATTCAGCT, -0.0351; as for GCTAGCAGGGCATTTGGGTCACTCAATGACGGGC, 2.15.
TTACCAAGGTGAAAGGTCGTTCATGCACGCCTTG showed a PBM binding z-score of 3.53.
Under CCTAGCAGACCAGGGTCACTCAAGCATTTCGCTT stands 2.69; under TCATATAGGTAATACAGGTGAAAGCCGGCATCTA, 1.2; under ATCTCTAAGTAAAGTTCAGTGAAAGATCGATAGA, 1.67.
Under CCCACTGGGGCATAAGGTTACCATAAGCCAGCCC stands -0.113; under CCAGACAGGTGAAAGGTAGCTCAGTCTGGTACGC, -0.089; under GGAACGAGGGCATTCGAGTTGATAGAATGGCGAT, 3.62.
Under TCTTTTAGATCAACAGGAGGTTAAGAAAGATCGA stands 0.982.
CCAGACAGGTGAGAAGGGAACTCAGCCTCGATTA: the PBM binding z-score is -0.443.
CAAACTAGGTCACGGAAGGTCAAAGTCGAATGAC: the PBM binding z-score is 6.69.
Under CATACAGGGTCAGATAGGCCAGAGTAGGGACGGC stands 3.2.
In turn, GGAACGAGGGCAAGTTGATAGCGGAGTTTGATGG showed a PBM binding z-score of 0.636.
As for TAATATAGGTAAAAGGTGAAAGTCGGTGTGGTAA, the figure is 1.59; as for CAAACTACGTCACCGGAAGGTCAAAGTCCGCATG, 3.23.
As for GCTCGGAGGTCAAGGTCAGAGCTTTGTCCGTAGA, the PBM binding z-score is 5.06.
Consider AGAACGAGGGCACGATGAGTTGATAGCAGAGTAG, for which the PBM binding z-score was found to be 2.32.
Under ATCGAAAGGTCGTGAGGGGAGTATACAGAAAGGC stands 3.55; under GATACAGGGTCAAGGGCAGAGTACGCGTATTGAT, 4.62; under ACAGACAGGTGAGTTAAGGTAACTCAGCTGGACG, -0.161.
As for AGAATTAGGTTATACGTAGATCAGGGAAGAAAGT, the figure is 0.22.
